The text below walks through data of the supplement of paper PMC12350171.

The structures appear in SMILES notation. Structures can show the parent of a compound that is named as a salt. Values without a mark were called inactive.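 The calls were made as follows: active = normalised median growth AUC below 0.1 of DMSO control; inactive = AUC 0.1 or higher.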
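Also: active when median AUC fell below 0.1.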

For the experiment, the system named is S. enterica typhimurium tolC KO. As to the kind of experiment: growth AUC normalised to DMSO control (median) (fraction of control); higher = less growth inhibition, active = hit call of the paper. As to conditions: 20 µM. The method in brief: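 For normalised area under the curve, growth curves were truncated at entry into stationary phase, integrated by the trapezoidal rule and divided against vehicle wells on the same plate. The curves came from strains passaged twice overnight without oxygen and then grown in mGAM in 96-well plates at a starting OD578 of 0.01. Each well held an approved-drug library compound at 20 μM with 1% DMSO, and OD578 was read hourly for 24 h in an anaerobic incubator. Values are medians of three biological replicates.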
With `O=C1c2cccc3c2[C@H](CCC3)CN1[C@@H]1CN2CCC1CC2` [Palonosetron hydrochloride], the “growth AUC normalised to DMSO control” value was 0.998.

As to `N[C@@H](CSCCCO)C(=O)O` [Fudosteine], the “growth AUC normalised to DMSO control” value is 1.

Turning to `NC[C@H]1O[C@H](O[C@H]2[C@H](O)[C@@H](O[C@H]3O[C@H](CO)[C@@H](O)[C@H](N)[C@H]3O)[C@H](N)C[C@@H]2N)[C@H](N)[C@@H](O)[C@@H]1O` [Kanamycin B], the “growth AUC normalised to DMSO control” value is 1.02.

In the case of `CC1=C(C)C(=O)C(C(CCCCCC(=O)O)c2ccccc2)=C(C)C1=O` (stereo not given) [Seratrodast], the “growth AUC normalised to DMSO control” value was 0.999.

Turning to `Cc1cccc(C)c1OCC(=O)N[C@@H](Cc1ccccc1)[C@@H](O)C[C@H](Cc1ccccc1)NC(=O)[C@H](C(C)C)N1CCCNC1=O` [Lopinavir], the “growth AUC normalised to DMSO control” value is 1.01.

For the compound `CC(C)=CCOc1ccc(/C=C/C(=O)c2ccc(OCC=C(C)C)cc2OCC(=O)O)cc1` [Sofalcone], the “growth AUC normalised to DMSO control” value was 0.902.

As to `CCCCS(=O)(=O)N[C@@H](Cc1ccc(OCCCCC2CCNCC2)cc1)C(=O)O` [Tirofiban hydrochloride], the “growth AUC normalised to DMSO control” value is 0.964.

Regarding `Brc1c(NC2=NCCN2)ccc2nccnc12` [Brimonidine L-tartrate], the “growth AUC normalised to DMSO control” value was 1.01.

As for `CC(=O)Nc1c(I)c(NC(C)=O)c(I)c(C(=O)O)c1I` [Diatrizoic acid dihydrate], the “growth AUC normalised to DMSO control” value was 0.995.

For the compound `CCOC(=O)OC(C)OC1=C(C(=O)Nc2ccccn2)N(C)S(=O)(=O)c2ccccc21` (stereo not given) [Ampiroxicam], the “growth AUC normalised to DMSO control” value is 0.986.

With `N[C@@H](CCC(=O)N[C@@H](CS)C(=O)NCC(=O)O)C(=O)O` [Glutathione], the “growth AUC normalised to DMSO control” value is 0.956.

On to `CC(C)CN(C[C@@H](O)[C@H](Cc1ccccc1)NC(=O)O[C@H]1CCOC1)S(=O)(=O)c1ccc(N)cc1` [Amprenavir], for which the “growth AUC normalised to DMSO control” value is 0.995.

For the compound `COc1ccc2c(c1)c(CC(=O)OC/C=C(\C)CC/C=C(\C)CCC=C(C)C)c(C)n2C(=O)c1ccc(Cl)cc1` [Indometacin farnesil], the “growth AUC normalised to DMSO control” value is 1.01.

For `C=C1[C@H](CO)[C@@H](O)C[C@@H]1n1cnc2c(=O)[nH]c(N)nc21` [Entecavir], the “growth AUC normalised to DMSO control” value was 0.987.

`CCCN1CCCC[C@H]1C(=O)Nc1c(C)cccc1C` [Ropivacaine hydrochloride]: the “growth AUC normalised to DMSO control” value was 1.

Turning to `CCNC(=O)CCC/C=C\C[C@@H]1[C@@H](/C=C/[C@@H](O)CCc2ccccc2)[C@H](O)C[C@@H]1O` [Bimatoprost], the “growth AUC normalised to DMSO control” value was 0.99.

`C[C@@H](CN1CC(=O)NC(=O)C1)N1CC(=O)NC(=O)C1` [Dexrazoxane hydrochloride]: the “growth AUC normalised to DMSO control” value is 0.989.

For the compound `CN(C/C=C/C#CC(C)(C)C)Cc1cccc2ccccc12` [Terbinafine], the “growth AUC normalised to DMSO control” value was 0.928.

In the case of `C[C@H]1[C@@H](O)O[C@@H]2O[C@@]3(C)CC[C@H]4[C@H](C)CC[C@@H]1[C@@]24OO3` [Artenimol], the “growth AUC normalised to DMSO control” value was 1.

On to `O=c1[nH]cnc2c1ncn2[C@@H]1O[C@H](CO)[C@@H](O)[C@H]1O` [Inosine], for which the “growth AUC normalised to DMSO control” value is 1.01.

Turning to `CC1(C)S[C@@H]2[C@H](NC(=O)[C@H](N)c3ccccc3)C(=O)N2[C@H]1C(=O)OC1OC(=O)c2ccccc21` (stereo not given in full) [Talampicillin hydrochloride], the “growth AUC normalised to DMSO control” value was 0.00469 (active).

As to `CC(C(=O)O)c1ccc(N2CC=CC2)c(Cl)c1` (stereo not given) [Pirprofen], the “growth AUC normalised to DMSO control” value is 1.

Take `Cn1cc([S+](C)[O-])c(=O)c2ccc(F)cc21` (stereo not given) [Flosequinan]: the “growth AUC normalised to DMSO control” value is 0.99.

`CCN(CC)CCOCCOC(=O)C(CC)(CC)c1ccccc1` [Oxeladin citrate]: the “growth AUC normalised to DMSO control” value was 0.973.

`Cc1ccc2c([nH]c(=O)c3c(=O)cc(C(=O)OCCC(C)C)oc32)c1C` [Repirinast]: the “growth AUC normalised to DMSO control” value is 0.924.

As to `Nc1c2ccccc2nc2ccccc12` [Aminacrine], the “growth AUC normalised to DMSO control” value is 0.903.

In the case of `O=C(O)C1CSCN1` (stereo not given) [Timonacic], the “growth AUC normalised to DMSO control” value is 0.998.

With `Nc1ccc(S(=O)(=O)Nc2ccc(Cl)nn2)cc1` [Sulfachloropyridazine], the “growth AUC normalised to DMSO control” value was 0.963.

Consider `N#Cc1ccc(Oc2ccc3c(c2)COB3O)cc1` [Crisaborole], for which the “growth AUC normalised to DMSO control” value was 1.02.

Take `N=c1ccn2c(n1)O[C@H]1[C@H](O)[C@@H](CO)O[C@H]12` [Ancitabine hydrochloride]: the “growth AUC normalised to DMSO control” value was 0.991.

On to `Oc1cc(O)c2c(c1)O[C@H](c1ccc(O)c(O)c1)[C@@H](O)C2` [Cianidanol], for which the “growth AUC normalised to DMSO control” value is 0.994.

`COc1cccc(CCc2ccccc2OCC(CN(C)C)OC(=O)CCC(=O)O)c1` (stereo not given) [Sarpogrelate hydrochloride]: the “growth AUC normalised to DMSO control” value is 0.988.

As for `CC(=O)N[C@H]1[C@H]([C@H](O)[C@H](O)CO)OC(C(=O)O)=C[C@@H]1NC(=N)N` [Zanamivir], the “growth AUC normalised to DMSO control” value is 1.02.

Regarding `CN1CCN(C2Cc3ccccc3Sc3ccc(Cl)cc32)CC1` (stereo not given) [Octoclothepin maleate salt], the “growth AUC normalised to DMSO control” value was 0.929.

For the compound `Cc1ccc2c(Cl)cc(Cl)c(O)c2n1` [Chlorquinaldol], the “growth AUC normalised to DMSO control” value is 0.371.

With `NS(=O)(=O)c1cc2c(cc1Cl)NC(Cc1ccccc1)NS2(=O)=O` (stereo not given) [Benzylhydrochlorothiazide], the “growth AUC normalised to DMSO control” value is 0.994.

As for `N[C@@H](C(=O)N[C@@H]1C(=O)N2C(C(=O)O)=C(Cl)CC[C@H]12)c1ccccc1` [Loracarbef], the “growth AUC normalised to DMSO control” value is 0.0264 (active).

Take `CC(=O)OC[C@H]1O[C@@H](n2ncc(=O)[nH]c2=O)[C@H](OC(C)=O)[C@@H]1OC(C)=O` [Azaribine]: the “growth AUC normalised to DMSO control” value is 1.

As for `NCCc1c[nH]cn1` [Histamine dihydrochloride], the “growth AUC normalised to DMSO control” value was 0.982.

On to `OC(CNCC(O)C1CCc2cc(F)ccc2O1)C1CCc2cc(F)ccc2O1` (stereo not given) [Nebivolol hydrochloride], for which the “growth AUC normalised to DMSO control” value was 0.925.
